Source: PubChem
Granule exo inh = lytic granule exocytosis inhibition; 360,000 tested, 0.66% active; inhibition, % at 10 µM; TALL-104 LAMP-1 surface exposure, flow cytometry; cells stimulated with thapsigargin and PMA;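 active means inhibition above about 55%, limit read from the data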
ABCB6 inh MLPCN = human ABCB6 transporter inhibition; Q9NP58; fluorescence ratio to DMSO, % at 10 µM; K562-ABCB6 porphyrin accumulation, flow cytometry, 1 h; hits give low values; 360,000 tested, 0.19% active;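 active means fluorescence ratio to DMSO below 75%, the collection mean minus 3 SD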;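 further: signal is porphyrin accumulated inside mitochondria; lower ratio means ABCB6 inhibition with less porphyrin fluorescence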
Target sequence (Q9NP58 whole entry, looked up): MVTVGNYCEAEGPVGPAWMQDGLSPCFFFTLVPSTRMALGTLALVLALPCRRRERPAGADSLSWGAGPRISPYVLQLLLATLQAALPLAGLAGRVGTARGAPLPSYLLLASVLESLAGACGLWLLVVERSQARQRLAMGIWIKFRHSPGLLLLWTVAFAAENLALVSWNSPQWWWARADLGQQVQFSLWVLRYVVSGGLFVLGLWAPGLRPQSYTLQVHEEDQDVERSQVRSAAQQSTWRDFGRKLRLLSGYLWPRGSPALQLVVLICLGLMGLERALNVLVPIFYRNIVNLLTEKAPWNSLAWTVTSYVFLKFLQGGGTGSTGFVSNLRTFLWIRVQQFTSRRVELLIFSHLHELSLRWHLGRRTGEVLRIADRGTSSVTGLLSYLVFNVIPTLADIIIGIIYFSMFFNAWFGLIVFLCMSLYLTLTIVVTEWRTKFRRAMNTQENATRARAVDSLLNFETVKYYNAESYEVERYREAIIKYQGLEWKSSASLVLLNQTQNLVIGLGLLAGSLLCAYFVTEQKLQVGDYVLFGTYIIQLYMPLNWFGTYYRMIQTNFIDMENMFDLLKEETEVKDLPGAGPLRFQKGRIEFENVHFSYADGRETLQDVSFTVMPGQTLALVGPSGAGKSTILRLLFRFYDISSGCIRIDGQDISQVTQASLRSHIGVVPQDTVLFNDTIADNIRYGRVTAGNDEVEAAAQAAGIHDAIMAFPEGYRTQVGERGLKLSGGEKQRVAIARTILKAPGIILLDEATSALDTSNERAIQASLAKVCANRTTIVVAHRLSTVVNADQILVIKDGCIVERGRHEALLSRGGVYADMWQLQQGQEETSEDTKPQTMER
PG9 binder = PG9 antibody binding by small molecule | 360,000 tested, 0.43% active | inhibition, % at 6.7 µM | TR-FRET gp120-PG9 antibody binding; in the data active means inhibition above about 8.5%
rCAG RNA binder = r(CAG) repeat RNA binding; TO-PRO-1 dye displacement fluorescence; inhibition, % at 3 µM; 370,000 tested, 1.3% active; AID 651821;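 active means inhibition above the plate cutoff, the mean of all test compounds on that plate plus 3 SD, cut at about 35% in these data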;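 further: higher means more dye released from RNA so lower well fluorescence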
PG9 binder conf = PG9 antibody binding, confirmed | shares compounds with PG9 binder | TR-FRET PG9 antibody binding, biochemical | inhibition, % at 6.7 µM | 1,500 tested, 90% active; in the data active means inhibition above about 9%
PGV04 Ab binding = PGV04 control antibody binding, counter-screen. shares compounds with PG9 binder. TR-FRET PGV04 antibody-gp120 binding, biochemical. inhibition, % at 6.7 µM. 1,500 tested, 95% active. AID 651604; in the data active means inhibition above about 9.5%
Large screens that a line does not name were inactive (follow-up assays come after a bar, where shown). The list is not random: actives were taken first. Their share in the collection is about 2.5%.

Cc1c(N2C(=O)C(=O)/C(=C(/O)c3ccc(Br)cc3)C2c2cccnc2)c(=O)n(-c2ccccc2)n1C (configuration not stated)	PG9 binder 22.4 | PG9 binder conf 30.7 | PGV04 Ab binding 38.4
COC(=O)C1=C(C)N(C)C(=NCc2ccccc2)NC1c1ccccc1C(F)(F)F (configuration not stated)	none (no result: Granule exo inh, ABCB6 inh MLPCN)
COc1ccc(-c2ccc(NC(=O)c3ccc(Br)o3)cc2)nn1	PG9 binder 14.0 | PG9 binder conf 13.5 | PGV04 Ab binding 23.7
Cc1ccc(C(=O)C2=C(O)C(=O)N(Cc3cccnc3)C2c2ccc(OC(C)C)cc2)o1 (configuration not stated)	PG9 binder 35 | PG9 binder conf 44 | PGV04 Ab binding 50
N#Cc1c(-c2ccncc2)cc(-c2ccc(F)cc2)nc1N	PG9 binder 33.5 | PG9 binder conf 8.9 | PGV04 Ab binding 25.8
CC[C@@H](CCCc1ccc(OC)cc1)CCC(=O)N(c1ccccc1)c1ccccc1	none (no result: Granule exo inh, ABCB6 inh MLPCN, PG9 binder)
CCOC(=O)c1c(NC(=O)CSc2nnc(CNc3ccc(F)cc3)o2)sc(C(C)=O)c1C	none
CN(Cc1ccccc1)C(=O)COC(=O)CCN1C(=O)C2CC=CCC2C1=O (configuration not stated)	none
O=C(Cn1nnc(-c2ccccc2NC(=O)c2ccccc2F)n1)NC1CCCC1	PG9 binder 12.4 | PG9 binder conf 39.8 | PGV04 Ab binding 42.6
N#Cc1c(Oc2ccc3ccccc3c2)sc(C(=O)c2ccccc2)c1N	none
CC(=O)c1cccc(N/C=C\c2nnnn2-c2ccc(F)cc2)c1	PG9 binder 17 | PG9 binder conf 11 | PGV04 Ab binding 20
COC(=O)C1=C(C)N(C)C(=NCc2cc(OC)c(OC)c(OC)c2)NC1c1cccc(C(F)(F)F)c1 (configuration not stated)	none (no result: Granule exo inh, ABCB6 inh MLPCN)
CSc1cccc(NC(=O)CCCn2c(=O)c3cccn3c3cccnc32)c1	PG9 binder 12 | PG9 binder conf 14 | PGV04 Ab binding 20
COC(=O)Nc1nc(-c2ccccc2)c(C(=O)c2ccc(Cl)cc2)s1	PG9 binder 44.0 | PG9 binder conf 44.3 | PGV04 Ab binding 65.2
COc1ccccc1NC(=O)CN(c1ccccc1)S(=O)(=O)c1ccccc1	none
CCOC(=O)c1nn(-c2ccc(Cl)cc2)c2nc(CC)c(C#N)c(=O)n12	PG9 binder 16 | PG9 binder conf 20 | PGV04 Ab binding 25
Cc1cc(-c2ccc(Cl)cc2)c(C#N)c(N)n1	PG9 binder 55.0 | PG9 binder conf 64.5 | PGV04 Ab binding 79.5
N#Cc1c(NC(=O)C2CC=CCC2C(=O)O)sc2c1CCCCCC2 (configuration not stated)	PG9 binder 11.2 | PG9 binder conf 9.0 | PGV04 Ab binding 9.4
Cc1nonc1NC(=O)CSc1nc2c(C)cccc2cc1C#N	PG9 binder 9.8 | PG9 binder conf 42.4 | PGV04 Ab binding 66.0
CCCCNc1nc2c(S(=O)(=O)c3ccccc3)nnn2c2ccccc12	PG9 binder 29.4 | PG9 binder conf 58.0 | PGV04 Ab binding 74.7
CC(=O)c1c(C)[nH]c(C(=O)OCC(=O)c2ccc(C)s2)c1C	none
CCc1ccc2[nH]c3nc(C)cc(C)c3c(=O)c2c1	PG9 binder 25.3 | PG9 binder conf 15.7 | PGV04 Ab binding 23.4
O=C(CCSc1nnc2ccccn12)Nc1ccc(F)cc1	none
COc1ccc(CCn2c(=N)c(C(=O)NC3CCCC3)cc3c(=O)n4cccc(C)c4nc32)cc1	none
CC(=O)c1ccc(NC(=O)COC(=O)CCC2CCCC2)cc1	none
O=C(NC1CCCC1)C1C2C=CC3(CN(Cc4cccs4)C(=O)C13)O2 (configuration not stated)	PG9 binder 28.8 | PG9 binder conf inactive | PGV04 Ab binding inactive
Cn1ccc(NC(=O)c2ccc([N+](=O)[O-])cc2)n1	none
CCn1c(SCc2nc(-c3ccccc3)no2)nnc1-c1ccco1	PG9 binder 15.4 | PG9 binder conf 48.7 | PGV04 Ab binding 61.4
Cc1cccc(C)c1OCCNC(=O)OCc1ccccc1	none
O=c1[nH]c(/C=C/c2cccc3ccccc23)nc2ccccc12	PG9 binder 33 | PG9 binder conf 45 | PGV04 Ab binding 46
Nc1nc2c(ncn2[C@@H]2O[C@H](C(=O)N[C@@H](Cc3ccccc3)C(=O)NCC3CCCCC3)[C@@H](O)[C@H]2O)c(=O)[nH]1	none (no result: Granule exo inh, ABCB6 inh MLPCN)
COCc1[nH]nc2c1C(c1ccc(C)cc1)N(Cc1ccccc1)C2=O (configuration not stated)	none (no result: Granule exo inh, ABCB6 inh MLPCN)
CCCn1c(/C=C/c2cc[n+](C)cc2)nc2ccccc21	PG9 binder 10.2 | PG9 binder conf 13.0 | PGV04 Ab binding 15.3
